Values joined by “and” are separate entries in the source; they are usually repeats but may differ in a detail not shown here. Equal values may be shown once. Records with an inconclusive call do not appear. For some of these results: Potency and affinity values are given separately. Active and inactive are the calls of the source.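 How the source made its calls, unless noted: active means compounds killing one labelled cell type while sparing the other, by normalised counts and ratio limits, not self-fluorescent; inactive means the rest.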
Legend:
[1] = EMT-state selective cytotoxicity in co-culture – imaging, PC-3E GFP, TEM4-18 mCherry, primary screen (AID 1345086); conditions: PC-3E GFP / TEM4-18 mCherry co-culture, imaging cell counts, at 1 µM; for red/green cell ratio (normalised): actives lie on both sides, counts scaled to control wells, 1 = unselective;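 on all read-outs here: cells exposed to compound for 72 h before imaging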;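 on red/green cell ratio (normalised): normalised mesenchymal count divided by normalised epithelial count so high means epithelial killing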
[2] = blockers of polyQ-driven CASP3 activation – cell-based (AID 1583); conditions: polyglutamine-induced caspase-3 activation, cell assay; stronger effect = higher value;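 tested at 10 µM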
[3] = yeast 75Q aggregation reduction – 75Q-TubU reporter (AID 1593); conditions: Yeast 75Q polyglutamine aggregation reporter
[4] = restoration of touch response, mutant HTT neurons – whole organism, C. elegans mechanosensory neurons, N-terminal huntingtin (AID 1599); conditions: C. elegans polyQ-huntingtin mechanosensory neurons, stronger effect = higher value
[5] = blockers of cytochrome c efflux from mitochondria – biochemical, purified mitochondria (AID 1603); conditions: stronger effect = lower value;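 further: mouse liver mitochondria challenged with calcium chloride; signal normalized to the plate average as 100%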
[6] = polyglutamine aggregate formation blockers (AID 1604); conditions: polyglutamine-induced protein aggregation inhibition assay; stronger effect = higher value; tested at 2.5 µM
[7] = glutamate transport activators, MN-1 cells, MN-1 cell line (AID 1612); conditions: MN-1 motor neuron cells, stronger effect = higher value;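 further: tested at 1 µM final; 0% = mean of DMSO vehicle wells on each plate; positive means more glutamate uptake than control and negative means less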
[8] = 75Q-TubH aggregate inhibition, S. cerevisiae, yeast (AID 1616); conditions: S. cerevisiae 75Q-TubH polyglutamine aggregation suppression; stronger effect = higher value
[9] = compounds altering circadian rhythm period length – cell-based, LOPAC library, luminescence reporter (AID 2774; call rule not given here;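 further: values are relative to mean of DMSO wells on each plate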); conditions: circadian reporter cells, at 7 µM, actives lie on both sides
[10] = P. berghei load reduction in hepatocytes – cell-based, HepG2, luciferase luminescence, HepG2 viability, primary screen (AID 624349; in the data active means parasite load remaining mostly below about 12%, no sharp cut-off; inactive means mostly above about 10%;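 further: 100% = mean of DMSO negative control wells on the same plate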); conditions: P. berghei liver stage in HepG2, luciferase luminescence, concentration not given here; parasite load remaining: stronger effect = lower value; viability: measured here: HepG2 viability without parasites
[11] = test system: Hepatitis C virus NS3 helicase; assay: blockers of NS3h binding to ssDNA – biochemical, fluorescence polarization, LOPAC1280 library, primary screen (AID 687035; in the data active means inhibition above about 37%); conditions: Purified HCV NS3 helicase, Cy5-dT15 ssDNA binding fluorescence polarization; stronger effect = higher value; concentration not given here
[12] = compounds altering Cy5-DNA-NS3h complex signal – biochemical, LOPAC1280, artefact control for HCV NS3 helicase inhibitor project (AID 687037; call rule not given here); conditions: Cy5-DNA-NS3h complex fluorescence interference counterscreen
[13] = test system: Aerobactin synthetase IucA (Klebsiella pneumoniae); assay: inhibition of K. pneumoniae IucA enzyme – biochemical, Tocris library, absorbance (AID 1345561; call rule not given here;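 further: 100% = enzyme without compound and 0% = no enzyme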); conditions: purified IucA enzyme assay, absorbance (OD) read-out; stronger effect = lower value;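 tested at 8 µM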
[14] = viability loss in pontine glioma line – cell-based, SU-DIPG-XVII, MIPE5.0, CellTiter-Glo, qHTS, dose response (AID 1347060; cut-off not given, nearly all actives have AC50 up to about 26 µM;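 further: cells exposed to compound for 48 hours before viability readout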); conditions: CellTiter-Glo ATP luminescence
[15] = viability loss in pontine glioma line – cell-based, SU-DIPG-XIII, MIPE4.0, CellTiter-Glo, qHTS, dose response (AID 1347061; cut-off not given, nearly all actives have AC50 up to about 37 µM;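 further: cells exposed to compound for 48 hours before readout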); conditions: CellTiter-Glo ATP luminescence
[16] = viability loss in pontine glioma line – cell-based, JHH-DIPG-1, MIPE4.0, CellTiter-Glo, qHTS, dose response (AID 1347062; cut-off not given, nearly all actives have AC50 up to about 27 µM); conditions: JHH-DIPG-1 viability, CellTiter-Glo ATP luminescence
[17] = viability loss in pontine glioma line – cell-based, SU-DIPG-IV, MIPE4.0, CellTiter-Glo, qHTS, dose response (AID 1347063; cut-off not given, nearly all actives have AC50 up to about 30 µM;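 further: compound exposure lasted 48 hours before the viability readout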); conditions: CellTiter-Glo ATP luminescence
[18] = viability loss in pontine glioma line – cell-based, SU-DIPG-XIII, MIPE5.0, CellTiter-Glo, qHTS, dose response (AID 1347064; cut-off not given, nearly all actives have AC50 up to about 23 µM); conditions: CellTiter-Glo ATP luminescence
[19] = viability loss in pontine glioma line – cell-based, SU-DIPG-XXV, MIPE5.0, CellTiter-Glo, qHTS, dose response (AID 1347065; cut-off not given, nearly all actives have AC50 up to about 26 µM;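 further: cells exposed to compound for 48 hours before ATP readout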); conditions: CellTiter-Glo ATP luminescence
[20] = growth inhibition of DIPG cells – cell-based, MIPE4.0 library, CellTiter-Glo luminescence, qHTS (AID 1347066; cut-off not given, nearly all actives have AC50 up to about 30 µM;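 further: cells exposed to compound for 48 hours before readout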); conditions: SU-DIPG-VI viability, CellTiter-Glo ATP luminescence
[21] = viability loss with induced miR-34 in A549 – imaging, A549 dox-inducible miR-34, nuclei and caspase counts, primary screen (AID 1347080;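 active means compounds whose cell count with miR-34 switched on is under 0.7 times the count with it off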); conditions: A549 miR-34 inducible, Hoechst nuclei count, 48 h
[22] = compounds altering HSF1 focus formation in cells – imaging, Selleck Cancer Library (AID 1347162; in the data active means plate-normalised HSF1 focus index below about 0.46); conditions: human cells, HSF1 nuclear foci imaging, at 10 µM; SSMD: measured here: HSF1 foci SSMD mean; cell count: measured here: cell number; plate-normalised HSF1 focus index: stronger effect = lower value
[23] = galactose survival enhancers in mitochondrial complex I cybrids – cell-based, galactose medium, ATP luminescence, primary screen (AID 1645843;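 active means z-score of at least 1.8 in each of two replicates, scored against plate mean and spread of sample wells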;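 further: positive z means more ATP and so rescue of galactose-driven cybrid death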); conditions: complex I mutant cybrid cells, 72 h, stronger effect = higher value
[24] = measured here: epithelial PC-3E GFP cell survival
[25] = measured here: mesenchymal TEM4-18 mCherry cell survival

For `C[C@H](Oc1ccc(Oc2ccc3ncc(Cl)nc3c2)cc1)C(=O)O`, the red/green cell ratio (normalised) [1] was 0.92 (inactive), the normalised cell number [1, 24] was 1.29 and the normalised cell number [1, 25] was 1.18.
For `C[C@@H]1CC[C@@]2(OC1)O[C@H]1CC3C4CC[C@H]5C[C@@H](O)CC[C@]5(C)C4CC[C@]3(C)[C@H]1[C@@H]2C` (stereo partly drawn), the red/green cell ratio (normalised) [1] was 0.88 (inactive), the normalised cell number [1, 24] was 1.17 and the normalised cell number [1, 25] was 1.03.
In the case of `CN(C(=O)Cc1ccccc1)C1C(O[C@@H]2OC(COS(=O)(=O)O)C(NC(=O)Cc3ccccc3)[C@H](OS(=O)(=O)O)[C@H]2OS(=O)(=O)O)OC2C[C@@H](NC(=O)Cc3ccccc3)[C@@H](OC3C(NC(=O)Cc4ccccc4)C[C@@H](NC(=O)Cc4ccccc4)[C@H](OS(=O)(=O)O)[C@H]3OS(=O)(=O)O)OC2C1OS(=O)(=O)O` (stereo partly drawn), the red/green cell ratio (normalised) [1] was 0.95 (inactive), the normalised cell number [1, 24] was 1.04 and the normalised cell number [1, 25] was 0.99.
For `CC1=C2[C@H](C=C3CCC[C@@H](C)[C@]3(C)[C@@H]2O)OC1=O`, the red/green cell ratio (normalised) [1] was 0.84 (inactive), the normalised cell number [1, 24] was 1.01 and the normalised cell number [1, 25] was 0.85.
In the case of `C[C@H]1[C@H](OC(=O)CCC(=O)O)O[C@@H]2O[C@]3(C)CC[C@H]4[C@H](C)CC[C@@H]1[C@@]24OO3`, the red/green cell ratio (normalised) [1] was 0.81 (inactive), the normalised cell number [1, 24] was 0.68 and the normalised cell number [1, 25] was 0.55.
In the case of `COc1cc2c(cc1OC)C1C(=O)c3c(O)cc4c(c3OC1CO2)C=CC(C)(C)O4` (stereo not drawn), the red/green cell ratio (normalised) [1] was 0.7 (inactive), the normalised cell number [1, 24] was 0.94 and the normalised cell number [1, 25] was 0.66.
With `Oc1ccc2ccccc2c1Oc1ccc2ccccc2c1` the red/green cell ratio (normalised) [1] was 0.92 (inactive), the normalised cell number [1, 24] was 0.86 and the normalised cell number [1, 25] was 0.79.
In the case of `O=C(O)C1O[C@@H](O)[C@@H](O)[C@@H](O)C1O` (stereo partly drawn), the red/green cell ratio (normalised) [1] was 0.93 (inactive), the normalised cell number [1, 24] was 1.22 and the normalised cell number [1, 25] was 1.13.
With `COC1=CC(=O)OC1(O)C(C)C` (stereo not drawn) the red/green cell ratio (normalised) [1] was 1.07 (inactive), the normalised cell number [1, 24] was 0.83 and the normalised cell number [1, 25] was 0.89.
In the case of `O=C1C=CC2=C3c4cc(O)c(O)cc4C[C@@]3(O)COC2=C1`, the red/green cell ratio (normalised) [1] was 1.29 (inactive), the normalised cell number [1, 24] was 1.07 and the normalised cell number [1, 25] was 1.38.
For `O[C@@H]1[C@H](O)CO[C@H]1O`, the red/green cell ratio (normalised) [1] was 0.77 (inactive), the normalised cell number [1, 24] was 1.11 and the normalised cell number [1, 25] was 0.86.
Work on `CC(=O)O[C@H]1C(=O)[C@@]2(C)C([C@H](OC(=O)c3ccccc3)[C@]3(O)C[C@H](OC(=O)[C@H](O)[C@@H](NC(=O)c4ccccc4)c4ccccc4)C(C)=C1C3(C)C)[C@]1(OC(C)=O)CO[C@@H]1C[C@@H]2O` (stereo partly drawn) yielded an inhibition [2] of 28.3%, a score [3] of 1.98 and a rescue above control [4] of 5.24. It also gave a cytochrome c release ratio [5] of 1.41, an inhibition of aggregation [6] of 69% and a glutamate uptake change [7] of -2.18%. For the same compound, the aggregation suppression score [8] was 1.25, the period change [9] was 0.575 h (inactive) and the parasite load remaining [10] was 178% (inactive) and 65.8% (inactive). The viability [10] was 87.4% and 98%, the inhibition [11] was -1% (inactive) and the fluorescence ratio (interference) [12] was 0.9 (inactive). The red/green cell ratio (normalised) [1] was 0.49 (inactive), the normalised cell number [1, 24] was 0.23 and the normalised cell number [1, 25] was 0.11. For the same compound, the remaining activity [13] was 121% (inactive), the AC50 [14] was 5.9 nM (active) and the outcome [15] was “inactive”. For the same compound, the outcome [16] was “inactive”, the outcome [17] was “inactive” and the outcome [18] was “inactive”. The AC50 [19] was 7.42 nM (active), the outcome [20] was “inactive” and the fold change ([21]; stronger effect = lower value, cell number ratio, induced over uninduced) was 1.16 (inactive) and 1.14 (inactive). For the same compound, the fold change ([21]; measured here: relative caspase fold change +Dox/-Dox) was 0.394 and 2.19, the cell count ([21]; measured here: total cells with miR-34 induction, stronger effect = lower value) was 2700 and 2090 and the cell count ([21]; measured here: total cells without miR-34 induction) was 2330 and 1830. For the same compound, the SSMD [22] was 5.16, the cell count [22] was 6910 and the plate-normalised HSF1 focus index [22] was 1.32 (inactive). The z-score [23] was 0.865 (inactive).
In the case of `CC(C)=C1CC[C@]2(C)[C@@H](O)CC[C@H]3[C@](C)(Cc4c[nH]c5ccccc45)[C@@H](C)CC[C@]132`, the red/green cell ratio (normalised) [1] was 0.86 (inactive), the normalised cell number [1, 24] was 1.09 and the normalised cell number [1, 25] was 0.94.
In the case of `C/C=C/C1=CC(=O)[C@H](O)[C@H]1O`, the red/green cell ratio (normalised) [1] was 1.04 (inactive), the normalised cell number [1, 24] was 1.04 and the normalised cell number [1, 25] was 1.07.
With `COC1=CC[C@@]2(C)[C@@](O)(CC[C@H]3Cc4c([nH]c5ccccc45)[C@@]32C)[C@@]12CC(=O)[C@](O)(C(C)(C)OC(C)=O)O2` the red/green cell ratio (normalised) [1] was 0.97 (inactive), the normalised cell number [1, 24] was 1.15 and the normalised cell number [1, 25] was 1.11.
